Screen size: about 16,000 compounds; about 4,000 (25%) were called active. Roughly 26% stayed inconclusive and do not appear here. Calls come from the whole dose curve; as a rule, active = well fitted curve in the direction sought with a large enough effect; inconclusive = small, poorly fitted or top-dose-only effect, or effect the other way; inactive = no such curve, though single readings can be large or run the other way. Only a sample is shown.
molecular target: Cytochrome P450 2C9 (Homo sapiens) (UniProt P11712); test: Cytochrome panel assay with activity outcomes; conditions: recombinant CYP, pro-luciferin dealkylation, luminescence, p450-cyp2c9; series mostly up to 57.1 µM; activity, negative = inhibition: at the top concentration
% is set by controls: 0 for no effect and ±100 for the full control effect.

Chain of Cytochrome P450 2C9 (Homo sapiens) (P11712 whole entry, looked up): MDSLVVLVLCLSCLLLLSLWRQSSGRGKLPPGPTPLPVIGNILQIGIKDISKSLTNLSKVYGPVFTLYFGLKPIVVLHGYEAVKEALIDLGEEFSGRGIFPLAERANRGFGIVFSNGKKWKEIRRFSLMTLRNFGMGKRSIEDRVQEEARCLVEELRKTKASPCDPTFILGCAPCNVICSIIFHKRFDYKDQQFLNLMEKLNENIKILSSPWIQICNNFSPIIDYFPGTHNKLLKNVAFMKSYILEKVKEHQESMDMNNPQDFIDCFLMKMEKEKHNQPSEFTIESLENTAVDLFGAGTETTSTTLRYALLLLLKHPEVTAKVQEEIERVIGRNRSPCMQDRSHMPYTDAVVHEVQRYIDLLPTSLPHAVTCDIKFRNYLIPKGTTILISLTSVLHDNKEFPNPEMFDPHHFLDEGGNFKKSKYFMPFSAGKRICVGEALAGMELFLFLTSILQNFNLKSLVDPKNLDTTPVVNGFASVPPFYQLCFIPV

activity, negative = inhibition, inactive:
CC(C)=CCNc1ncnc2nc[nH]c12 -9.02% [at 11.4 µM]
Nc1ccc(S(=O)(=O)NCCS(=O)(=O)O)cc1 9.74% [at 11.4 µM]
Cc1ccccc1-c1cc(N(C)C)ncn1 9.36% [at 2.29 µM]
Cn1nccc1C(=O)Nc1ccc(Cl)cc1 -23%
COc1ccc(CNc2cc(-c3cccnc3)ncn2)c(OC)c1 17.1% [at 2.29 µM]
Cc1ccc2nc(CC(=O)c3ccc4ccccc4c3)c(=O)[nH]c2c1 -7.8% [at 11.4 µM]
O=C1OCCC1Sc1nnnn1-c1ccccc1 (stereo not drawn) -15.2%
CCCN(C(=S)Nc1ccccc1)C1CCS(=O)(=O)C1 (stereo not drawn) -18%
O=C(Nc1c2c(nn1-c1ccc(F)cc1)CS(=O)(=O)C2)C12CC3CC(CC(C3)C1)C2 -21.8%
CC(C)N1CCN(c2ccncc2S(=O)(=O)N2CCCCC2)CC1 -8.32% [at 11.4 µM]
COc1ccc(-n2c(=O)c(-c3ccccc3)nc3cnc(N4CCNCC4)nc32)cc1 1.05%
N#Cc1cccc(NC(=O)N2CC[C@@]3(CCCN(C(=O)c4ccco4)C3)C2)c1 -3.61%
COC(=O)N1CCC2(CC1)CN(c1ccc(-c3ccccc3)cc1)C2 -19.7%
O=C1c2cccnc2C(O)N1C1CCCCC1 (stereo not drawn) -10.4%
CC(=O)c1cccc(NC=C2C(=O)OC3(CCCCC3)OC2=O)c1 -14%
Cc1cc(C)c(C#N)c(Oc2ccc(F)cc2)n1 -7.25%
Cc1cccc2nc(C(F)(F)F)nc(=O)n12 -45.6%
O=C(O)C[C@H](NC(=O)CP(=O)(O)O)C(=O)O.[NH-][C@@H]1CCCC[C@@H]1[NH-].[Pt] -7.92% [at 11.4 µM]
O=C(O)CSc1cc(C(F)(F)F)nc(-c2ccccn2)n1 -7.48%
CC(C)(C)CC(=O)NC(=S)N1CCCCCC1 -2.88%
c1ccc(-c2ccc(N3CC4(CCNCC4)C3)cc2)cc1 -19.5%
CC1(C)N=C(N)N=C(N)N1CCCCc1ccccc1 1.42% [at 11.4 µM]
COc1ccccc1CN1CC[C@@]2(CCCN(S(C)(=O)=O)C2)C1 6.39%
O=c1c(Cl)c(N2CCN(S(=O)(=O)c3ccc(F)cc3)CC2)cnn1-c1cccc(Cl)c1 -28.2%
O=C(N[C@@H](c1ccccc1)[C@@H]1C[C@H]1C(=O)O)OCc1ccccc1 -6.48%
CCNC(=O)COC(=O)c1cc(=O)[nH]c2ccccc12 67.2%
O=C(CCNS(=O)(=O)c1cccs1)N1CCc2ccccc2C1 -27.1%
O=C(CCN1CCCCC1)N1CCc2c([nH]c3ccccc23)[C@H]1c1cccnc1 2.98% [at 11.4 µM]
CC1=NNC(=O)C1CCC(=O)N/N=C\c1ccccc1[N+](=O)[O-] (stereo not drawn) -22.2%
O=C(O)CC[P+](c1ccccc1)(c1ccccc1)c1ccccc1 8.46% [at 11.4 µM]
COC(=O)c1ccc(NC(=O)N2CCC(O)(c3cccnc3)CC2)cc1 -19.6%
N#Cc1cccc(-c2nccc(NCc3cccs3)n2)c1 5.43% [at 2.29 µM]
O=C1[C@H]2[C@H]3[C@H](O)[C@H](O)C/C(=N/OCc4ccccc4)[C@@H]3CC[C@@H]2C(=O)N1C[C@@H]1CCCO1 7.38% [at 11.4 µM]
CS(=O)(=O)Nc1cccc(-c2ccc3ncnc(Nc4ccccc4)c3c2)c1 -12.6% [at 2.29 µM]
Cc1cccc(CNc2nc(-c3ccoc3)nc3ccccc23)c1 -6.69% [at 2.29 µM]
CCSC(N)=Nc1ccc(C(F)(F)F)cc1 -14.4%
COc1cc(CC(=O)O)c(C(C)=O)cc1OC 3.54%
C/C=C\C(=O)N(CC)c1ccccc1C -28.3% [at 25.6 µM]
NC(N)=NC(N)=Nc1ccc(S(N)(=O)=O)cc1 -4.01% [at 11.4 µM]
NC1=NC2(CCCCC2)N=C(Nc2ccc(F)cc2F)N1 3.62%
NCCSCCC(=O)O -9.49% [at 11.4 µM]
CC(C)=CCC/C(C)=C/CO/N=C1/C[C@@H](O)[C@@H](O)[C@@H]2[C@@H]3C(=O)N(C(C)(C)C)C(=O)[C@H]3CC[C@H]12 23% [at 11.4 µM]
Cc1c(N(C)CS(=O)(=O)O)c(=O)n(-c2ccccc2)n1C -0.666% [at 25.6 µM]
Cc1c(NC(=O)C(C)N2C(=O)c3ccccc3C2=O)c(=O)n(-c2ccccc2)n1C (stereo not drawn) 0.282%
O=C(NCCCN1CCN(Cc2ccccc2)CC1)C1CCN(S(=O)(=O)N2CCCC2)CC1 -14.5%
Cc1ccccc1-c1cc(Nc2ccccc2)ncn1 20.2% [at 2.29 µM]
Cc1cc(C)c(C(N)=O)c(NC(=O)Nc2ccccc2)n1 -13.2%
CNCC[C@H](Oc1ccccc1C)c1ccccc1 -19.6%
COCC(=O)N1CCC2(CC1)CN(Cc1ccc(C#N)cc1)C2 -0.1%
Cc1noc(C)c1-c1nc(Nc2ccncc2)c2ccccc2n1 -10.8% [at 2.29 µM]
COc1c(O[C@H]2O[C@@H](CO)[C@@H](O)[C@@H](O)[C@@H]2O)cc2c(c1OC)-c1ccc(SC)c(=O)cc1[C@H](NC(C)=O)CC2 -8.94% [at 25.6 µM]
C#CCCCO/N=C1/C[C@@H](O)[C@@H](O)[C@@H]2[C@@H]3C(=O)N(Cc4ccccc4)C(=O)[C@H]3CC[C@H]12 -13.5% [at 11.4 µM]
O=c1[nH][nH]c(C(F)(F)F)c1C=Nc1ccccc1 -29.1%
Cc1ccc(NC(=O)/C(=C/c2cccc([N+](=O)[O-])c2)NC(=O)C2CCCCC2)c(C)c1 -13.7%
CC1(CC(=O)O)O[C@H]2CCCCC[C@H]2O1 (stereo partly drawn) (tested in a mixture with another compound) 1.04% [at 11.4 µM]
COc1ccc(C[C@@](C)(N)C(=O)O)cc1OC -19.4% [at 25.6 µM]
Cc1noc(C)c1-c1nc(Nc2ccccc2)c2ccccc2n1 2.16% [at 2.29 µM]
CCOC(=O)N/N=C1/C[C@@H](O)[C@@H](O)[C@@H]2[C@@H]3C(=O)N(C4CCCCC4)C(=O)[C@H]3CC[C@@H]12 -16.3% [at 11.4 µM]
CCCC[P+](CCCC)(CCCC)Cc1ccc(NC(=O)[C@@H](Cc2ccc3ccccc3c2)NC(=NC2CCCCC2)NC2CCCCC2)cc1 0.236%
CC1CC(C)CN(CCCNC(=O)C2CCCN(c3nnc(N4CCCC4=O)s3)C2)C1 (stereo not drawn) -3.57%
O=C(Nc1cccc2ncccc12)c1cccc(F)c1 29.7%
COc1ccc([C@@H]2Sc3ccccc3N(CCN(C)C)C(=O)[C@@H]2OC(C)=O)cc1 28.5%
Cc1cc2nc(C3CCCN(C(=S)Nc4ccccc4)C3)[nH]c2cc1C (stereo not drawn) -19%
O=C(CC1(O)CCCCC1)OC1CCCC1 -26.4% [at 11.4 µM]

AC50, inactive:
C=C(C)[C@@H]1CC=C(C(=O)O)CC1
O=c1[nH]c2ccccc2c2ccccc12

AC50, active:
CSc1cccc(NC(=O)Cn2cccc2)c1 20 µM
Cc1ccc(Cn2nc(C)c(NC(=O)c3cc(-c4ccco4)on3)c2C)cc1 12.6 µM
Cc1ccc(-c2nnn(CC(=O)N(c3ccccc3)C(C(=O)NCC3CCCO3)c3ccc(Cl)cc3)n2)cc1 (stereo not drawn) 0.708 µM
COc1ccc(C2C(=O)N(C3CCCCCC3)CC(=O)N2Cc2ccccc2)cc1OC (stereo not drawn) 12.6 µM
COC(=O)c1c(-c2cc(OC)c(OC)c(OC)c2)c2ccc(OCc3ccccn3)cc2c(=O)n1-c1ccc(N)cc1 3.98 µM
CC(=O)C[C@H](c1ccc([N+](=O)[O-])cc1)c1c(O)c2ccccc2oc1=O 0.631 µM
COc1ccc(C(C)(C)C)cc1NC(=O)c1cncc(Br)c1 20 µM
COc1cccc(Cn2c(=O)cnc3cnc(Oc4cccc(Cl)c4)nc32)c1 3.98 µM
CCOC(=O)c1cc(-c2ccccc2)sc1NC(=O)c1ccc(OC)cc1 11.2 µM
Cc1ccc(C(=O)/C=C/c2c[nH]c3ccccc23)cc1 2.82 µM
CCC/C=C(\CCC)C(NS(=O)(=O)c1ccc(Cl)cc1)c1ccc(C(=O)OC)cc1 (stereo not drawn) 3.16 µM
O=C(c1cc(-c2cccs2)on1)N1CCN(c2ccc(F)cc2)CC1 1.58 µM
Nc1[nH]nc2nc3ccccc3nc12 2 µM
Fc1cc(Br)ccc1NC(=S)NCCc1ccccc1 10 µM
O=C(Cc1ccccc1)NC(NC(=S)Nc1cc(Cl)ccc1Cl)C(Cl)(Cl)Cl (stereo not drawn) 0.562 µM
O=S(=O)(Nc1nc(-c2sccc2Cl)cs1)c1cc(Cl)ccc1Cl 0.631 µM
O=C(c1ccc(F)cc1)C1CCN(C(=S)Nc2ccccc2)CC1 8.91 µM
Cn1nc(C(F)(F)F)c(C(=O)Nc2ccc(F)cc2F)c1Sc1ccc(C(F)(F)F)cc1 4.47 µM
COc1ccc(-c2cc(C(F)(F)F)nc(NC3CCCC3)n2)cc1OC 7.94 µM
CSc1nc2c(c(=O)[nH]1)C(c1ccncc1)C(C(=O)OC(C)C)=C(C)N2 (stereo not drawn) 7.94 µM
CSc1n[nH]c(-c2sccc2OCc2ccc(C)cc2)n1 5.01 µM
CC(C)Nc1nc(NC(C)(C)C)nc(Oc2ccc(=O)n(-c3ccccc3)n2)n1 20 µM
Cc1ccccc1C(=O)N1CCN(c2ccc([N+](=O)[O-])c(N3CCOCC3)c2)CC1 5.01 µM
NS(=O)(=O)c1ccc(NS(=O)(=O)c2ccc(NC(=O)c3ccc(-c4ccccc4)cc3)cc2)cc1 0.2 µM
Cc1cccc(NC(=O)CSc2nc(COc3ccccc3)nc3ccccc23)c1C 0.631 µM
COc1ccc(-c2cc(C(F)F)nc(-n3nc(C)cc3C)n2)cc1 28.2 µM
Cc1ccc(C(=O)N/C(=C\c2ccc(Br)cc2)c2nc(=S)[nH][nH]2)cc1 8.91 µM
Cc1c(-c2ccc(F)cc2)nc(N)c(C#N)c1-c1cccs1 1.58 µM
Cc1noc(NS(=O)(=O)c2ccc(N/C=C\C(=O)c3ccc4c(c3)OCO4)cc2)c1C 14.1 µM
Clc1ccc2c(c1)C1=C(C(c3ccncc3)O2)C(c2ccc(Br)cc2)n2ncnc2N1 (stereo not drawn) 1.41 µM
CCCCOc1ccccc1C1CC(=O)NC2=C1C(=O)CCC2 (stereo not drawn) 17.8 µM
C/C(CCC(=O)OC[C@@H]1O[C@H](C#Cc2ccccc2)C=C[C@@H]1Oc1ccc(C)cc1)=N/O[C@@H](C)c1cn([C@H](CO)Cc2ccccc2)nn1 3.16 µM

From PubChem BioAssay AID1851 (National Center for Advancing Translational Sciences (NCATS), 2009)
